# The supplement of paper PMC12282887
# ± gives the standard deviation of the averaged measurements.
# What was measured:
# Assay in all cases: promoter activity interaction Z-score (Lux/OD deviation from empty-vector control); higher = stronger promoter induction by the compound
# [1] = test system: E. coli BW25113 acrABp lux reporter
# Method in brief: (§1)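 At 37°C, E. coli BW25113 reporter cultures in 40 µl LB Lennox in 384-well plates were read for OD600 and luminescence every 30 min for 12 h. Windows were 0–8 h for wild type and 1–9 h for deletion strains, and wells under 10% of the median growth value were removed. The score is the Z-transformed residual of growth-normalised luminescence against a control fit.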
# [2] = test system: E. coli BW25113 micFp lux reporter
# Method in brief: as §1
# [3] = test system: E. coli BW25113 ompFp lux reporter
# Method in brief: as §1
# [4] = test system: E. coli BW25113 robp lux reporter
# Method in brief: as §1
# [5] = test system: E. coli BW25113 soxSp lux reporter
# Method in brief: as §1
# [6] = test system: E. coli BW25113 tolCp lux reporter
# Method in brief: as §1
# [7] = 0.11 µg/ml, genetic background: wild type
# [8] = 0.11 µg/ml, genetic background: ΔmarA
# [9] = 0.11 µg/ml, genetic background: Δrob
# [10] = 0.11 µg/ml, genetic background: ΔsoxS
# [11] = 0.21 µg/ml, genetic background: wild type
# [12] = 0.21 µg/ml, genetic background: ΔmarA
# [13] = 0.21 µg/ml, genetic background: Δrob
# [14] = 0.21 µg/ml, genetic background: ΔsoxS
# [15] = 0.43 µg/ml, genetic background: wild type
# [16] = 0.43 µg/ml, genetic background: ΔmarA
# [17] = 0.43 µg/ml, genetic background: Δrob
# [18] = 0.43 µg/ml, genetic background: ΔsoxS
# [19] = 0.86 µg/ml, genetic background: wild type
# [20] = 0.86 µg/ml, genetic background: ΔmarA
# [21] = 0.86 µg/ml, genetic background: Δrob
# [22] = 0.86 µg/ml, genetic background: ΔsoxS
smiles,measurement,setting,value
Cc1ncc([N+](=O)[O-])n1CCO [Metronidazole],promoter activity interaction Z-score,[1]; [7],0.0148 ± 0.051
same,promoter activity interaction Z-score,[1]; [8],0.993 ± 0.18
same,promoter activity interaction Z-score,[1]; [9],0.102 ± 0.12
same,promoter activity interaction Z-score,[1]; [10],0.194 ± 0.31
same,promoter activity interaction Z-score,[1]; [11],-0.197 ± 0.0096
same,promoter activity interaction Z-score,[1]; [12],-0.0386 ± 0.09
same,promoter activity interaction Z-score,[1]; [13],0.0596 ± 0.14
same,promoter activity interaction Z-score,[1]; [14],0.187 ± 0.31
same,promoter activity interaction Z-score,[1]; [15],-0.222 ± 0.18
same,promoter activity interaction Z-score,[1]; [16],0.706 ± 0.8
same,promoter activity interaction Z-score,[1]; [17],-0.0336 ± 0.17
same,promoter activity interaction Z-score,[1]; [18],0.0816 ± 0.12
same,promoter activity interaction Z-score,[1]; [19],0.191 ± 0.025
same,promoter activity interaction Z-score,[1]; [20],0.645 ± 0.49
same,promoter activity interaction Z-score,[1]; [21],0.143 ± 0.34
same,promoter activity interaction Z-score,[1]; [22],-0.0136 ± 0.22
same,promoter activity interaction Z-score,[2]; [7],-0.0559 ± 0.11
same,promoter activity interaction Z-score,[2]; [8],-0.0152 ± 0.0074
same,promoter activity interaction Z-score,[2]; [9],0.0206 ± 0.0032
same,promoter activity interaction Z-score,[2]; [10],-0.264 ± 0.11
same,promoter activity interaction Z-score,[2]; [11],-0.327 ± 0.068
same,promoter activity interaction Z-score,[2]; [12],-0.09496 ± 0.00031
same,promoter activity interaction Z-score,[2]; [13],-0.0735 ± 0.081
same,promoter activity interaction Z-score,[2]; [14],-0.0751 ± 0.037
same,promoter activity interaction Z-score,[2]; [15],-0.152 ± 0.26
same,promoter activity interaction Z-score,[2]; [16],-0.0333 ± 0.092
same,promoter activity interaction Z-score,[2]; [17],-0.000559 ± 0.02
same,promoter activity interaction Z-score,[2]; [18],-0.18 ± 0.06
same,promoter activity interaction Z-score,[2]; [19],-0.0833 ± 0.079
same,promoter activity interaction Z-score,[2]; [20],0.00541 ± 0.1
same,promoter activity interaction Z-score,[2]; [21],-0.0861 ± 0.014
same,promoter activity interaction Z-score,[2]; [22],-0.189 ± 0.084
same,promoter activity interaction Z-score,[3]; [7],0.217 ± 0.3
same,promoter activity interaction Z-score,[3]; [8],0.187 ± 0.0061
same,promoter activity interaction Z-score,[3]; [9],-0.155 ± 0.074
same,promoter activity interaction Z-score,[3]; [10],-0.0733 ± 0.12
same,promoter activity interaction Z-score,[3]; [11],-0.138 ± 0.22
same,promoter activity interaction Z-score,[3]; [12],-0.0604 ± 0.18
same,promoter activity interaction Z-score,[3]; [13],0.261 ± 0.17
same,promoter activity interaction Z-score,[3]; [14],0.2636 ± 0.0018
same,promoter activity interaction Z-score,[3]; [15],-0.0385 ± 0.54
same,promoter activity interaction Z-score,[3]; [16],0.144 ± 0.29
same,promoter activity interaction Z-score,[3]; [17],0.609 ± 0.017
same,promoter activity interaction Z-score,[3]; [18],0.11 ± 0.042
same,promoter activity interaction Z-score,[3]; [19],0.547 ± 0.5
same,promoter activity interaction Z-score,[3]; [20],1.12 ± 0.3
same,promoter activity interaction Z-score,[3]; [21],0.862 ± 0.19
same,promoter activity interaction Z-score,[3]; [22],0.815 ± 0.34
same,promoter activity interaction Z-score,[4]; [7],0.061 ± 0.23
same,promoter activity interaction Z-score,[4]; [8],0.425 ± 0.28
same,promoter activity interaction Z-score,[4]; [9],0.355 ± 0.21
same,promoter activity interaction Z-score,[4]; [10],-0.235 ± 0.13
same,promoter activity interaction Z-score,[4]; [11],0.165 ± 0.35
same,promoter activity interaction Z-score,[4]; [12],-0.111 ± 0.75
same,promoter activity interaction Z-score,[4]; [13],0.8 ± 0.29
same,promoter activity interaction Z-score,[4]; [14],0.979 ± 1.1
same,promoter activity interaction Z-score,[4]; [15],0.177 ± 0.99
same,promoter activity interaction Z-score,[4]; [16],0.7 ± 0.077
same,promoter activity interaction Z-score,[4]; [17],0.452 ± 0.054
same,promoter activity interaction Z-score,[4]; [18],-0.0713 ± 0.41
same,promoter activity interaction Z-score,[4]; [19],0.378 ± 0.83
same,promoter activity interaction Z-score,[4]; [20],0.776 ± 0.22
same,promoter activity interaction Z-score,[4]; [21],0.36 ± 0.24
same,promoter activity interaction Z-score,[4]; [22],0.489 ± 0.32
same,promoter activity interaction Z-score,[5]; [7],0.0487 ± 0.14
same,promoter activity interaction Z-score,[5]; [8],0.0513 ± 0.066
same,promoter activity interaction Z-score,[5]; [9],-0.047 ± 0.051
same,promoter activity interaction Z-score,[5]; [10],-0.0356 ± 0.017
same,promoter activity interaction Z-score,[5]; [11],-0.0569 ± 0.11
same,promoter activity interaction Z-score,[5]; [12],-0.088 ± 0.048
same,promoter activity interaction Z-score,[5]; [13],0.106 ± 0.0032
same,promoter activity interaction Z-score,[5]; [14],0.0415 ± 0.21
same,promoter activity interaction Z-score,[5]; [15],0.0827 ± 0.065
same,promoter activity interaction Z-score,[5]; [16],-0.0818 ± 0.06
same,promoter activity interaction Z-score,[5]; [17],0.0852 ± 0.18
same,promoter activity interaction Z-score,[5]; [18],0.0431 ± 0.011
same,promoter activity interaction Z-score,[5]; [19],0.036 ± 0.026
same,promoter activity interaction Z-score,[5]; [20],-0.085 ± 0.049
same,promoter activity interaction Z-score,[5]; [21],-0.132 ± 0.058
same,promoter activity interaction Z-score,[5]; [22],0.0974 ± 0.06
same,promoter activity interaction Z-score,[6]; [7],-0.237 ± 0.51
same,promoter activity interaction Z-score,[6]; [8],0.544 ± 0.53
same,promoter activity interaction Z-score,[6]; [9],-0.201 ± 0.23
same,promoter activity interaction Z-score,[6]; [10],0.183 ± 0.079
same,promoter activity interaction Z-score,[6]; [11],-0.938 ± 0.4
same,promoter activity interaction Z-score,[6]; [12],-0.0891 ± 0.26
same,promoter activity interaction Z-score,[6]; [13],0.158 ± 0.57
same,promoter activity interaction Z-score,[6]; [14],-0.129 ± 0.43
same,promoter activity interaction Z-score,[6]; [15],-0.953 ± 0.17
same,promoter activity interaction Z-score,[6]; [16],0.401 ± 1.3
same,promoter activity interaction Z-score,[6]; [17],-0.12 ± 0.26
same,promoter activity interaction Z-score,[6]; [18],-0.386 ± 0.015
same,promoter activity interaction Z-score,[6]; [19],0.119 ± 0.47
same,promoter activity interaction Z-score,[6]; [20],0.316 ± 0.49
same,promoter activity interaction Z-score,[6]; [21],-0.271 ± 1.3
same,promoter activity interaction Z-score,[6]; [22],0.345 ± 0.71
